Bioassay records as filed in PubChem BioAssay.
KB-V1 cytotox = KB-V1 MDR subline cytotoxicity; KB-V1 MDR cells viability, CellTiter-Glo, 72 h; Potency, µM (highest dose often 46.1 µM), most hits filed as cytotoxic; 400,000 compounds, 3.4% hits; AID 1347076; further: potency means the concentration at half of the fitted maximal effect; nearly all actives have a fitted effect of over 60% in size
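Cells of the MDR subline KB-V1 are plated, dosed with compound at multiple concentrations, and incubated 72 h at 37 degrees C; CellTiter-Glo is then added and luminescence read after 10 min.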
IL-1B inflam inh = inhibitors of inflammasome signaling (IL-1 beta secretion); THP-1 LPS/ATP IL-1B secretion, AlphaLISA, 16 h; stronger effect = lower value; activity change, % at 57.5 µM; 360,000 compounds, 4.7% hits; AID 743279; in the data active means activity change below about -50%; inconclusive means mostly about -30% to -49%
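Secreted IL-1B measured by AlphaLISA bead assay after 16 h compound exposure of THP-1 cells; compounds (final up to 57.5 uM) added 1 h before LPS (250 ng/mL) and ATP (1.25 mM) stimulation; lower signal means less secretion.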
KB-3-1 cytotox = kills parental KB-3-1 adenocarcinoma cells; KB-3-1 viability, CellTiter-Glo ATP luminescence, 72 h; Potency, µM (top dose mostly 46.1 µM), hits mostly cytotoxic; 400,000 compounds, 1.4% hits; AID 1347075; further: potency means the concentration at half of the fitted maximal effect; nearly all actives have a fitted effect of over 60% in size
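KB-3-1 parental drug-naive adenocarcinoma cells in DMEM/10% FBS, incubated 72 h at 37 C with pin-transferred compounds across a concentration series. Viability by CellTiter-Glo luminescence; concentration-response curves fitted after normalization.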
HT1080NT lethal = kills 2HG-producing HT-1080-NT fibrosarcoma cells | HT-1080-NT fibrosarcoma viability, CellTiter-Glo ATP luminescence, 48 h | Potency, µM (top dose mostly 46.1 µM), without a hit: at the highest dose activity, negative = less viability, actives largely listed as cytotoxic | 360,000 compounds, 1.6% hits;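 further: NT is the 2HG producing partner of a matched IDH1 knockdown line; potency means the concentration at half of the fitted maximal effect; 0% = DMSO-treated cells and -100% = media-only wells without cells; nearly all actives have a fitted effect of over 55% in size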
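750 cells/well, RPMI + 5% FBS; 2 h settle, compound pin-transfer, 48 h at 37 degrees C. CellTiter-Glo 10 min RT, luminescence. Normalized to DMSO and media-only wells.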
HT1080 IDH1KD tx = kills HT-1080 cells with IDH1 knockdown; HT-1080 IDH1 knockdown viability, ATP luminescence, 48 h; Potency, µM (top dose mostly 46.1 µM), inactives show at the top dose activity, negative = toxicity, most hits filed as cytotoxic; 360,000 compounds, 2% hits; AID 686971;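 further: potency means the concentration at half of the fitted maximal effect; 0% = DMSO wells and -100% = cell-free medium wells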
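HT-1080-IDH1KD cells (IDH1 knocked down), 750/well in RPMI with 5% FBS, treated with compound 48 h at 37 degrees C. Viability by CellTiter-Glo luminescence, normalised to DMSO and no-cell wells; concentration-response curves classed.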
* marks the source's active call; other numbers are inactive results; i = inactive; ? = inconclusive; nt = no result given; [ ] = dose if it differs, or a comment. Only some compounds are listed: those with a hit (about 8.8% of all), similar ones and a draw of the others. Unless noted, the call rests on the fitted dose curve; in most records, active means well fitted curve in the direction sought with a large enough effect; inconclusive means small, poorly fitted or top-dose-only effect, or another doubt; inactive means no such curve, though single readings can be large; an effect the other way counts as inactive or inconclusive. Unless noted, on the % scale 0 is the no-effect control and ±100 the full control effect.

SMILES | KB-V1 cytotox | IL-1B inflam inh | KB-3-1 cytotox | HT1080NT lethal | HT1080 IDH1KD tx
CCCCc1ccc(NC(=S)N2CCCC2)cc1 | i | -4 | i | -2% | -2%
COc1cccc2cc(C(=O)N3CCc4ccccc4C3)c(=O)oc12 | i | 18 | i | 15% | 8%
COC(=O)[C@@H](Cc1c[nH]c2ccccc12)NC(=O)CNC(=O)c1ccccc1OC | i | -99* | i | -6% | -4%
O=C(CSc1nc2ccc(Cl)cc2[nH]1)NCCc1ccccc1 | 16µM* | -15 | i | -8% | -7%
COc1cc(NC(=O)CSc2nc(C)c(C)c(C)n2)c(C)cc1[N+](=O)[O-] | 15µM* | 41 | i | -4% | -3%
CC(C(=O)Nc1nc(-c2ccc(F)cc2)cs1)N1C(=O)C2CC=CCC2C1=O (stereo not drawn) | i | -81* | i | 10% | 21%
Nc1c(C(=O)Nc2ccc3c(c2)OCCO3)nnn1Cc1cccc(Cl)c1 | i | -21 | 16µM* | ? | ?
COc1ccc(N(CC(=O)N2CCc3ccccc32)S(=O)(=O)c2c(C)n[nH]c2C)cc1 | i | -54* | i | -1% | -4%
CN(C)S(=O)(=O)c1ccc(SCC(=O)Nc2cccc(S(=O)(=O)N3CCCC3)c2)nc1 | i | 24 | i | 1% | 0%
CC(C)OP(=O)(c1ccc(N(C)C)cc1)C(O)c1ccccc1F (stereo not drawn) | ? | -4 | i | 6% | 0%
Cc1cc(NC(=O)CSc2nc3c(c(=O)n(C)c(=O)n3C)n2C(C)C)no1 | ? | 26 | i | 6% | 6%
Cc1ccc(S(=O)(=O)Nc2cccc(Cl)c2)cc1NC(=O)C1CC1 | 21µM* | -13 | ? | -1% | -3%
O=C(NC1CCS(=O)(=O)C1)c1cccc(Cl)c1 (stereo not drawn) | i | -3 | i | 13% | 8%
CCn1c2ccccc2c(=O)c2ccccc21 | i | -14 | i | 10% | -16%
O=C1c2c(O)ccc(O)c2C(=O)c2c(NCCNCCO)ccc(NCCNCCO)c21 | 21µM* | -102* | 0.65µM* | 1.5µM* | 23µM*
CSc1ccc(C2NC(=O)c3ccccc3N2)cc1 (stereo not drawn) | ? | 35 | ? | 18µM* | 9.2µM*
C#CCOCCOCCOCCNc1nc(N2CCN(C(=O)CCCCCCCCCCNC(=O)[C@H](CCC(=O)O)n3cc(CCCCCN)nn3)CC2)nc(N2CCN(C(=O)CCCCCCCCCCNC(=O)[C@@H]([C@H](C)O)n3cc(C)nn3)CC2)n1 | i | ? | i | -4% | 1%
O=C(COc1ccccc1Cc1ccccc1)Nc1cccc(S(=O)(=O)N2CCOCC2)c1 | 5.2µM* | 0 | ? | -7% | -10%
C[C@H]1CN([C@@H](C)CO)C(=O)Cc2cc(NC(=O)CCC(F)(F)F)ccc2O[C@H]1CN(C)Cc1ccc(C(F)(F)F)cc1 | ? | -69* | ? | ? | ?
O=S(=O)(c1ccc(F)cc1)c1nc(-c2ccco2)oc1NCCCn1ccnc1 | i | -29 | i | -10% | -9%
CC(C)c1ccc(/C=C/c2ccc(=O)n(C)n2)cc1 | ? | 26 | i | -22% | -10%
COc1ccccc1NC(=O)c1cc2ccc(O)cc2o/c1=N\O | i | -63* | i | ? | ?
Cc1c(C(=O)OCc2ccc(F)cc2)sc2nc3n(c(=O)c12)CCC3 | i | 30 | i | 17% | 10%
C(=Cc1cnnc2ccccc12)c1ccccc1 | ? | -63* | i | -20% | -4%
CCOCc1cc(C2NC(=O)NC(C)=C2C(=O)OCC)ccc1OC (stereo not drawn) | i | -4 | i | 5% | 0%
CCOC(=O)c1c(NC(=O)CCl)sc(CN(C)C)c1-c1ccccc1 | i | -98* | ? | ? | ?
CNC[C@@H]1OCc2ccccc2-c2ccccc2C(=O)N([C@H](C)CO)C[C@@H]1C | i | 3 | i | 6% | 12%
COc1cccc(/C=N/NC(=O)C(=O)N2CCCCCC2)c1O | i | 144 | i | ? | 13µM*
